Compound activity as filed in PubChem.
BAZ2B block – qHTS Assay for Inhibitors of BAZ2B. Bromodomain adjacent to zinc finger domain protein 2B (Homo sapiens), Q9UIF8. AlphaScreen BAZ2B-H3K14Ac peptide displacement. Potency, µM (top dose mostly 114 µM), most hits filed as inhibitors. hit rate 4.4% among 360,000; note: nearly all actives have a fitted effect of over 60% in size
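AlphaScreen displacement: compounds (up to 110uM) incubated 30 min at room temperature with a preformed 50 nM BAZ2B/50 nM biotinylated H3K14Ac peptide complex in PBS pH 7.4 with Tween-20. Donor and acceptor beads at 10 ug/mL final added, 20 min light-protected before reading.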
JMJD2A Tudor – qHTS Assay for Inhibitors of JMJD2A-Tudor Domain | Lysine-specific demethylase 4A (Homo sapiens), O75164 | Potency, µM (top dose mostly 114 µM), actives largely listed as inhibitors | hit rate 4.4% among 390,000 | AlphaScreen JMJD2A-Tudor / H3K4me3 peptide binding | AID 504339, 2011; note: nearly all actives have a fitted effect of over 50% in size
G9a block – qHTS Assay for Inhibitors of Histone Lysine Methyltransferase G9a; hit rate 8.8% among 350,000; G9a H3K9 monomethylation, AlphaScreen, 2 h; Histone-lysine N-methyltransferase EHMT2 (Homo sapiens), Q96KQ7; Potency, µM (top dose mostly 102 µM), hits mostly inhibitors; note: nearly all actives have a fitted effect of over 75% in size
Target sequence (Q96KQ7 913-1193 limits assumed): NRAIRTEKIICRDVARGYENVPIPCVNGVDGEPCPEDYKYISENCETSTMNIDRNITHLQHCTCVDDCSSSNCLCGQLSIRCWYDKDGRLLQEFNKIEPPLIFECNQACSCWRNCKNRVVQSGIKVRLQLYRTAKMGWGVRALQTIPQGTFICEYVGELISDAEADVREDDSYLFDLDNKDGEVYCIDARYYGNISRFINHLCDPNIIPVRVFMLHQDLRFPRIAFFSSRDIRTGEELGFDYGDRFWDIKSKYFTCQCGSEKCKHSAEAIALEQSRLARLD
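Readings reflect AlphaScreen signal from monomethyl-H3K9 antibody detection. HMT at 20 nM; substrate b-H3K9 500 nM; cofactor SAM 20 uM; 2 h RT reaction; compounds tested as titrations in qHTS with 15 min preincubation.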
Sfp inh – qHTS Assay for Inhibitors of Bacillus subtilis Sfp phosphopantetheinyl transferase (PPTase); Biochemical Sfp PPTase activity, qHTS; Potency, µM, hits mostly inhibitors; hit rate 3.5% among 310,000;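 note: the enzyme is Sfp with the accession as filed and its product quenches rhodamine fluorescence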
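Step 1, compound plus 15 nM Sfp-PPTase, 15 min, room temperature. Step 2, add rhodamine-CoA (5 uM) and BHQ-2-YbbR (12.5 uM). Step 3, read 525/598 nm fluorescence at 0 and 30 min.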
PLK1 PBD block – qHTS for Inhibitors of PLK1-PDB (polo-like kinase 1 - polo-box domain): Primary Screen; AID 720504, 2013; Plk1 PBD binding of FITC phosphopeptide, fluorescence polarization; Potency, µM, actives largely listed as inhibitors; Serine/threonine-protein kinase PLK1 (Homo sapiens), P53350; hit rate 2.8% among 360,000; note: series mostly up to about 57 µM; nearly all actives have a fitted effect of over 65% in size
HP1b chromo inh – HTS for Inhibitors of HP1-beta Chromodomain Interactions with Methylated Histone Tails; Chromobox protein homolog 1 (Homo sapiens), P83916; AlphaScreen HP1-beta / biotin-H3K9me3 peptide binding; Potency, µM (series often up to 114 µM), usual class: inhibitors; hit rate 0.56% among 390,000; AID 540317, 2011; note: nearly all actives have a fitted effect of over 70% in size
Target sequence (P83916 whole entry, looked up): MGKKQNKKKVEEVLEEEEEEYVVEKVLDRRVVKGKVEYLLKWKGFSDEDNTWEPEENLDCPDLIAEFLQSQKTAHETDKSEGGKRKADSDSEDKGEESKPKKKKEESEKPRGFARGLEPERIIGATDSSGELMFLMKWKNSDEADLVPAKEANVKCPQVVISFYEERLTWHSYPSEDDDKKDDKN
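Compound inhibition of the preformed complex between 50 nM HP1-beta and 50 nM biotinylated H3K9me3 peptide was read by AlphaScreen. Buffer was PBS pH 7.4 with 0.01% Tween-20. Incubations ran 30 min at room temperature, with 10 ug/mL donor/acceptor beads.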
Large screens that a line does not name were inactive. Rows were chosen to be rich in hits. Some 12% of all compounds tested hit in one or more screens of this group. Calls come from the whole dose curve; as a rule, active = well fitted curve in the direction sought with a large enough effect; inconclusive = small, poorly fitted or top-dose-only effect, or another doubt; inactive = no such curve, though single readings can be large; an effect the other way counts as inactive or inconclusive.

C/C(=N\Nc1ncc(Cl)cc1Cl)c1ccccn1	BAZ2B block 22µM, JMJD2A Tudor inconclusive, G9a block 45µM
CCOc1ccc2nc(/N=C/c3c(C)[nH]n(-c4ccccc4)c3=O)sc2c1	G9a block 25µM, Sfp inh 10µM, HP1b chromo inh inconclusive
CCCCC(=O)Nc1c(O)c2ccccc2[nH]c1=O	G9a block inconclusive
CCc1c(C)sc2c1CCN(C(=O)Nc1ccc(F)c(Cl)c1)C2c1ccc(F)cc1 (stereo not given)	none (no result: Sfp inh, PLK1 PBD block)
Cc1ccccc1CSCC(=O)N1CCN(c2ccccc2)CC1	BAZ2B block inconclusive
CCCCCSc1nc2c(c(=O)[nH]c(=O)n2C)n1CC	PLK1 PBD block 21.2µM (no result: BAZ2B block, G9a block, Sfp inh)
CC(=O)N1c2ccc(S(=O)(=O)N3CCCC3)cc2CC1C(=O)NCc1ccc(OC(C)C)cc1 (stereo not given)	PLK1 PBD block inconclusive
CC1=C(C(=O)N2CCCCCC2)CC(CC(=O)NCC2CCCCC2)C(=O)N1Cc1ccc(F)cc1 (stereo not given)	none (no result: BAZ2B block, JMJD2A Tudor, G9a block, Sfp inh, HP1b chromo inh)
CC(C)C[C@@H](CC(=O)N[C@@H](CCC(=O)O)CC(=O)O)NC(=O)[C@@H]1CCCC[C@H]1NC(=O)C[C@@H](NC(=O)C[C@H](Cc1c[nH]c2ccccc12)NC(=O)[C@@H]1CNCC[C@H]1N)C(C)C	none (no result: BAZ2B block, JMJD2A Tudor, G9a block, PLK1 PBD block, HP1b chromo inh)
CCOc1cc(S(=O)(=O)NCCc2c(C)[nH]c3ccc(C)cc23)ccc1F	BAZ2B block 35.5µM, JMJD2A Tudor 50.1µM (no result: Sfp inh, PLK1 PBD block)
CCCCn1c(N)c(N(CC(C)C)C(=O)Cc2ccc(S(=O)(=O)N3CCOCC3)s2)c(=O)[nH]c1=O	none (no result: BAZ2B block, G9a block, Sfp inh)
CCOc1cc(-c2c(C)c(C)nc(N)c2C#N)ccc1O	none
COc1ccc(-c2c(C#Cc3ccsc3)c3ccccc3n2C)cc1	BAZ2B block inconclusive, G9a block 32µM, PLK1 PBD block inconclusive
CC(C)c1ccc(-c2c(C#N)c(N)nc3c2CCCCC3)cc1	G9a block 1.8µM
Cc1ccc(-n2c(COc3ccccc3)nnc2SCC(=O)O)cc1	none (no result: BAZ2B block, JMJD2A Tudor, G9a block, Sfp inh, HP1b chromo inh)
COc1ccc(C(=O)Nc2nnc(Cc3cccs3)s2)cc1OC	none
Cc1nc(N2CCOCC2)c2c(C(=O)NCCc3ccccc3)c(C)oc2n1	none (no result: Sfp inh, PLK1 PBD block)
Nc1nnnn1/N=C/c1cc(Br)ccc1O	JMJD2A Tudor 28µM (no result: BAZ2B block, G9a block, Sfp inh)
CC(=O)c1ccc(Nc2ccc([N+](=O)[O-])c3nonc23)cc1	BAZ2B block inconclusive, G9a block inconclusive
CC(=C\c1ccccc1)/C=C1/SC(=S)N(CCCC(=O)O)C1=O	BAZ2B block inconclusive, G9a block 40µM, PLK1 PBD block inconclusive
Cc1nc2ccccc2n1CC(=O)N/N=C\c1ccccn1	BAZ2B block 50.1µM, JMJD2A Tudor inconclusive, G9a block inconclusive, Sfp inh inconclusive
NS(=O)(=O)c1ccc(NC(=O)COC(=O)c2cc(Cl)ccc2[N+](=O)[O-])cc1	none
COc1cccc([C@@H]2Oc3ccc(Br)cc3C(=O)[C@H]2OC(=O)NS(=O)(=O)c2ccc(C)cc2)c1	none (no result: BAZ2B block, JMJD2A Tudor, G9a block, PLK1 PBD block, HP1b chromo inh)
COc1ccc(S(=O)(=O)c2cn(CC(=O)Nc3cc(C)ccc3C)c3ccccc3c2=O)cc1	none (no result: Sfp inh, PLK1 PBD block)
O=C(C1CCN(S(=O)(=O)c2cccc3cccnc23)CC1)N1CCN(C2CCCCC2)CC1	G9a block 35.5µM
Clc1cc(Br)ccc1OCCCn1ccnc1	BAZ2B block 50µM, JMJD2A Tudor 22µM, G9a block inconclusive, HP1b chromo inh inconclusive
Cc1cc(=O)n(Cc2ccccc2)c(O)c1C#N	BAZ2B block inconclusive
CCN(CC)S(=O)(=O)c1cccc(C(=O)NCCc2ccccc2)c1	none (no result: BAZ2B block, G9a block, Sfp inh)
CCCn1c(CN2CCN(c3ccc(OC)cc3)CC2)nc2c1c(=O)[nH]c(=O)n2C	G9a block 25µM (no result: Sfp inh, PLK1 PBD block)
O=C(NNC(=S)NCC1CCCO1)c1cccc(S(=O)(=O)N2CCOCC2)c1 (stereo not given)	G9a block 50µM
Cc1sc(NC(=S)NC(=O)c2ccc(C(C)(C)C)cc2)c(C#N)c1C	G9a block inconclusive, PLK1 PBD block inconclusive
CCOc1ccc(/C=N/NC(=O)CN2CCCCC2)cc1OCC	BAZ2B block inconclusive
O=C(NCc1ccccc1)c1nc[nH]c1C(=O)NCc1ccccc1	BAZ2B block inconclusive, G9a block 50µM
C/C(=N\NC(=O)C1CC1)c1cccs1	none
COc1cc(OC)c(NS(=O)(=O)c2cc(C(=O)NCCCN3CCOCC3)ccc2C)cc1Cl	none (no result: BAZ2B block, JMJD2A Tudor, G9a block, Sfp inh, HP1b chromo inh)
Cc1nc(Cc2nnc(SC(C)C(=O)Nc3ccccc3)o2)cs1 (stereo not given)	none (no result: BAZ2B block, JMJD2A Tudor, G9a block, Sfp inh, HP1b chromo inh)
CC(C)CN1CCC(C(=O)N2CCN(c3ccccc3F)CC2)CC1	BAZ2B block inconclusive, JMJD2A Tudor 22.4µM, G9a block 10µM, HP1b chromo inh inconclusive
COc1ccc(NC(=S)NC(=O)c2csnn2)cc1	G9a block 32µM
CCCNC(=O)[C@H]1N2C(=O)c3c(ccc(OC)c3OC)C2SC1(C)C (stereo not given in full)	none
Clc1ccccc1OCCCn1ccnc1	BAZ2B block 79µM, JMJD2A Tudor 18µM, G9a block 25µM, HP1b chromo inh inconclusive
O=C(Nn1cnnc1)c1cc2c(s1)CCCCC2	G9a block inconclusive
CS(=O)(=O)N1CCN(c2ccc([N+](=O)[O-])c(NCCN3CCOCC3)c2)CC1	none
Cc1ccc(NC(=O)Cn2cnc3ccccc32)cc1C	JMJD2A Tudor inconclusive, PLK1 PBD block 13.4µM
NNC(=O)c1nc[nH]c1C(=O)Nc1ccccc1	BAZ2B block 1.3µM, JMJD2A Tudor inconclusive, G9a block inconclusive
COc1ccc(-n2nnnc2SCC(=O)NCCc2ccccc2)cc1	none (no result: Sfp inh, PLK1 PBD block)
CC(C)CNC(=O)C1CCN(S(=O)(=O)c2ccc3c(c2)OCCO3)CC1	none (no result: Sfp inh)
CCCCn1c(N)c(N(CCOC)C(=O)C2CC(=O)N(Cc3ccc(C)cc3)C2)c(=O)[nH]c1=O (stereo not given)	G9a block 50µM (no result: Sfp inh)
CCn1c(CSc2nc3ccccc3[nH]2)n[nH]c1=S	JMJD2A Tudor 6.3µM, G9a block inconclusive
COc1ccccc1N1CCN(CC(O)COc2ccc(C)c(C)c2)CC1 (stereo not given)	BAZ2B block inconclusive, JMJD2A Tudor inconclusive
